Shiga inhibitor: inhibitors of Shiga toxin in Vero cells; Vero cells, Shiga toxin protein synthesis inhibition reporter; inhibition, % at 38.7 µM; 290,000 compounds, 9.2% hits; in the data active means inhibition mostly above about 28%, no sharp cut-off; inactive means mostly below about 43%; further: 0% is about no effect
HCMV inh: human cytomegalovirus inhibition. HFF cells, HCMV-luciferase reporter, 72 h; active compounds read low. activity change, negative = inhibition, % at 57.5 µM. 410,000 compounds, 4.5% hits. AID 1259415; in the data active means activity change below about -60%; inconclusive means no clear call, values can overlap the other calls; inactive means above about -39%; further: on the % scale 0 is the no-effect control and ±100 the full control effect
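Two-dose cell screen: HFF monolayers treated with compounds and infected with luciferase-expressing HCMV at 1 PFU/cell, 72 h at 37C, then lysed for luciferase measurement.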
HCV inhibitor: HCV inhibition; Huh7.5.1 HCVcc-Cre infection, luciferase reporter, 44 h; Potency, µM (titrated, usually from 41.8 µM), inactives show top-dose activity change, negative = inhibition, usual class: inhibitors; 340,000 compounds, 3.4% hits; further: potency means the concentration at half of the fitted maximal effect; on the % scale 0 is the no-effect control and ±100 the full control effect
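Compounds are dispensed onto cells plated 4 h earlier at 1,000 per well, with HCVcc-Cre virus (about 0.5 moi) added next. Following 44 h of culture, luminescent signal is measured for 15 sec after 15 min with substrate at room temperature.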
Pf growth 96h: inhibits malaria parasite growth, 96 h; Potency, µM (series often up to 28.7 µM), for the others: top-dose activity change, negative = inhibition, actives largely listed as inhibitors; P. falciparum luciferase reporter growth, 96 h; 320,000 compounds, 6.9% hits; further: potency means the concentration at half of the fitted maximal effect; on the % scale 0 is the no-effect control and ±100 the full control effect
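P. falciparum expressing integrated firefly luciferase, in erythrocytes at 2% hematocrit, 0.05% parasitemia, incubated with compounds 96 h at 37 C, 5% CO2. Growth inhibition read as loss of luminescence; two-generation exposure targets delayed-death apicoplast inhibitors.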
Pf growth 48h: P. falciparum growth inhibition at 48 hours (one generation) | P. falciparum luciferase growth in erythrocytes, 48 h | Potency, µM (highest dose often 28.7 µM), inactives show top-dose activity change, negative = inhibition, hits mostly inhibitors | 310,000 compounds, 5.9% hits | AID 504832; further: potency means the concentration at half of the fitted maximal effect; on the % scale 0 is the no-effect control and ±100 the full control effect
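In quantitative HTS format, infected erythrocytes bearing luciferase-reporter parasites were treated for a single generation at 37 C. Luminescence after adding detection reagent served as the growth measure.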
CHX counter: affects cycloheximide protein synthesis inhibition readout, counter-screen; AID 2314; max response, %; 300,000 compounds, 12% hits; cell reporter, cycloheximide protein synthesis inhibition counterscreen; in the data active means max response mostly above about 13%, no sharp cut-off; inactive means mostly below about 14%; further: read at 38.3 µM for the half of the compounds with a filed dose; 0% is about no effect
* marks the source's active call; other numbers are inactive results; ? = inconclusive; · = not tested or not shown. In the library only some 21% were active in any assay of this set; here they are far more common. Unless noted, the call rests on the fitted dose curve; in most records, active means well fitted inhibition curve with a large enough effect; inconclusive means small, poorly fitted or top-dose-only effect, or another doubt; inactive means no such curve, though single readings can be large or run the other way.

SMILES | Shiga inhibitor | HCMV inh | HCV inhibitor | Pf growth 96h | Pf growth 48h | CHX counter
COC(=O)C1=C(C)N(c2cc(C)cc(C)c2)/C(=C/c2ccco2)C1=O | 41 | -35 | 3% | 5% | 8.3µM* | 23
CCOC(=O)c1nn(-c2ccc(F)cc2)c(=O)cc1OCC(=O)N1CCN(c2ccccc2)CC1 | · | -13 | -5% | 2% | -27% | ·
COc1cc(/C=N/Nc2nc(-c3ccc(S(=O)(=O)N(C)C)cc3)cs2)ccc1O | 50* | -65* | ? | 8.3µM* | 2.1µM* | 13*
Cc1ccc(S(=O)(=O)N2CCC(C(=O)OCC(=O)N(Cc3ccccc3)C(C)C)CC2)cc1C | · | -3 | · | · | · | ·
Cc1ccc(CNC(=O)CCCn2c(=O)c3ccccc3n(Cc3ccccc3Cl)c2=O)cc1 | · | 15 | · | · | · | ·
Cc1ccc(CNc2ccc(S(=O)(=O)N3CCOCC3)cc2[N+](=O)[O-])cc1 | -21 | -13 | ? | 10µM* | 1% | -2
Cc1cc(NC(=O)c2ccc(F)cc2)n(-c2ccccn2)n1 | -6 | -14 | 8.9µM* | 18% | 4% | 8
Cc1nc(N2CCOCC2)sc1C=O | 8 | -37 | 8% | 158% | 7% | -2
CCN(CC)S(=O)(=O)c1cccc(C(=O)OCc2cc(=O)n3nc(C)sc3n2)c1 | -17 | -25 | -1% | 5.2µM* | -24% | -4
Cc1cccc(NC(=O)c2nc[nH]c2C(=O)N[C@@H](CCCCNC(=O)OC(C)(C)C)C(=O)OC(C)(C)C)c1 | -6 | -12 | ? | 6.6µM* | 4.7µM* | -3
O=C(CSc1nc2ccccc2c(=O)n1CCCN1CCOCC1)Nc1cccc(S(=O)(=O)N2CCCCCC2)c1 | 2 | ? | 13µM* | 0.52µM* | 0.52µM* | -4
CC1Cc2cc(-c3csc(NC(=O)CCl)n3)ccc2N1C(=O)C1CC1 (stereo not drawn) | · | 0 | -12% | · | · | ·
Cc1cccn2c(=O)c(C(=O)NCc3ccccc3Cl)c(O)nc12 | · | -5 | · | · | · | ·
COc1ccccc1CNC(=O)CCCn1nc(C)c2c(C)n(-c3ccccc3)nc2c1=O | -3 | -23 | -26% | 12µM* | -25% | -4
O=C(O)c1ccc(N/N=C/c2ccc(F)c(F)c2)cc1 | 35 | 23 | 30% | 174% | 258% | 15*
COc1ccc(N2CCN(Cc3cccn3-c3nnc(N4CCN(C5CCCCC5)CC4)s3)CC2)cc1 | · | -1 | · | · | · | ·
OC(COc1ccc(Br)cc1)CN1CCN(c2ccccc2)CC1 (stereo not drawn) | -5 | -34 | -3% | ? | 12% | -3
CCOc1ccc(CCNC(=O)c2ccc(=O)[nH]c2)cc1OCC | -2 | -38 | 4% | 3% | -3% | -2
Cc1ccc(C(=O)N2CCCC(C(=O)c3ccc(Oc4ccccc4)cc3)C2)cn1 (stereo not drawn) | -6 | ? | ? | 8.3µM* | -15% | -2
[O-]/C(=C(\C(=S)Nc1ccc(SC(F)F)cc1)[n+]1cccc(CO)c1)c1ccc(Cl)s1 | -5 | -20 | -25% | ? | -16% | 12
O=C(CNC(=O)c1ccc(Cl)cc1)N/N=C/C=C/c1ccccc1 | 6 | 0 | -6% | 60% | 5% | -1
CCOC(=O)c1c(C)[nH]c(C(=O)COC(=O)C2CC2)c1C | · | -10 | ? | 25% | -16% | ·
O=C(COC(=O)CN1C(=O)c2ccccc2C1=O)NC1CCCCC1 | -6 | -22 | 17% | 5% | 0% | -7
CCN(CC)C(=O)Cn1c(=O)n(CCc2ccccc2)c(=O)c2ccccc21 | · | 38 | · | · | · | ·
Cc1cc(NC(=O)c2ccc(NC(=O)C(C)Oc3ccccc3)cc2)no1 (stereo not drawn) | 1 | -28 | 0% | · | 6.6µM* | 9
SMILES | Shiga inhibitor | HCMV inh | HCV inhibitor | Pf growth 96h | Pf growth 48h | CHX counter
CSCCC(NS(=O)(=O)c1ccc(C)cc1)C(=O)N1CCN(C(c2ccccc2)c2ccccc2)CC1 (stereo not drawn) | · | -6 | ? | 6.6µM* | 3.7µM* | ·
O=C(Cn1c(=O)nc(-c2ccccc2F)c2cc(Cl)ccc21)Nc1ccccc1C(F)(F)F | · | 17 | · | · | · | ·
COc1ccc2c(Cl)c(C(=O)NCCCn3ccnc3)sc2c1 | 39 | 4 | ? | 9% | ? | 20*
Clc1ccc2c(N/N=C/c3ccc(Br)cc3)ccnc2c1 | 21 | -73* | 11µM* | 1.5µM* | 0.33µM* | 9
COCC(C)n1c(SCC(=O)Nc2c(C)n(C)n(-c3ccccc3)c2=O)nc2ccccc2c1=O (stereo not drawn) | · | 0 | -11% | · | · | ·
CN(C)c1ccc(/C=N/NC(=O)c2nonc2N)cc1[N+](=O)[O-] | 133* | -27 | -2% | 13% | 2% | 41*
Cc1cccc(Nc2nc(-c3ccncc3)cs2)c1 | 143* | 37 | ? | 27% | 41% | 42*

Source: PubChem BioAssay (National Center for Advancing Translational Sciences (NCATS))
